The values that follow come from the supplement of paper PMC4723716.

± gives the uncertainty stated by the source. The full ranking holds about 9,900 compounds; the median of “viability index relative to DMSO control” is about 1, and the lowest 2% start at about 0.85. Only a selection was taken, and the lowest values are over-represented in it overall.

This assay has as its system Plasmodium falciparum NF54 stage V gametocytes. Kind of assay: viability index relative to DMSO control (fraction); higher = less gametocyte killing. The note with it: 2.5 µM, incubation time: 72 h. Put shortly:
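Stage V gametocytes of P. falciparum NF54 were held in serum-free screening medium at 0.75% gametocytemia and 1.25% hematocrit, 10 µl per well of a 1,536-well plate, and exposed to compound at 2.5 µM for 72 hr at 37°C under low oxygen. A 3 µl mix of 2.5 µM MitoTracker Red CMXRos with 0.13% saponin was then added for one to two hours, after which one field per well was imaged and red particles of 20–70 µm2 were counted. The viability index equals this count divided by the plate mean from wells given solvent alone.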

The mark [1] stands for this setting: library set: Broad Institute DOS.
[2] abbreviates: library set: Broad Institute Blood Stage.

Compound `C/C=C/c1ccc2c(c1)O[C@H](CN(C)C(=O)Nc1ccc(OC)cc1)[C@H](C)CN([C@H](C)CO)S2(=O)=O` yielded a viability index under setting [1] of 1.056 ± 0.0059.

For `O=C(c1cnccn1)N1C[C@@H]2N[C@H](C1)[C@@H]2c1ccc(/C=C/c2ccccc2)cc1`, the viability index under setting [1] is 1.05 ± 0.026.

The compound `COc1ccccc1-c1ccc([C@@H]2[C@@H](C#N)N(C(=O)c3cccnc3)[C@@H]2CO)cc1` registered a viability index under setting [1] of 1.06 ± 0.063.

The compound `COc1ccc2c3c([nH]c2c1)[C@@H](CO)N(C[C@]31CN(C1)C(=O)NC(C)C)C(=O)C1CCOCC1` yielded a viability index under setting [1] of 1.03 ± 0.045.

`C[C@H](CO)N1C[C@H](C)[C@H](CN(C)C(=O)Nc2ccc(C(F)(F)F)cc2)Oc2c(NC(=O)c3ccc(-c4nccs4)cc3)cccc2C1=O` showed a viability index under setting [1] of 1.04 ± 0.021.

In turn, `COc1ccc2c3c([C@H](CO)N(C[C@]33CCN(CC3)C(=O)Nc3cccc(F)c3)C(=O)CN3CCOCC3)n(C)c2c1` showed a viability index under setting [1] of 0.941 ± 0.018.

`CO[C@H]1CN(C)C(=O)c2cc(NC(=O)NC(C)C)ccc2OC[C@@H](C)N(C(=O)CN(C)C)C[C@H]1C`: the viability index under setting [1] was 1.03 ± 0.043.

Under setting [1], `Cc1ccc(S(=O)(=O)N(C)C[C@@H]2Oc3cc(C#CC4CCCC4)ccc3S(=O)(=O)N([C@@H](C)CO)C[C@@H]2C)cc1` returned a viability index of 0.837 ± 0.055.

As to `COCC(=O)N1CC[C@@]2(CC1)CN([C@@H](CO)c1c2c2ccc(OC)cc2n1C)C(=O)c1ccccn1`, under setting [1], the viability index amounted to 1.02 ± 0.1.

The compound `CCCC(=O)N1CC[C@@]2(CC1)CN([C@@H](CO)c1[nH]c3cc(OC)ccc3c21)S(=O)(=O)c1ccc(C)cc1` gave a viability index under setting [2] of 0.655 ± 0.046.

In turn, `C[C@@H]1CN([C@H](C)CO)C(=O)c2c(c3ccccc3n2C)-c2ccccc2CO[C@H]1CN(C)C(=O)[C@@H](Cc1ccccc1)N(C)C` returned a viability index under setting [1] of 1.14 ± 0.11.

In the case of `O=C(c1ccccc1)N1CC(=O)N2[C@H](CO)[C@@H](c3ccc(-c4ccccc4)cc3)[C@H]2C1`, the viability index under setting [1] was 1.018 ± 0.0095.

`O=C(Nc1ccc(F)cc1)N1CC(=O)N2[C@H](CO)[C@H](c3ccc(C#Cc4cccnc4)cc3)[C@@H]2C1` displayed a viability index under setting [1] of 1.028 ± 0.0039.

Under setting [1], `Cc1noc(C)c1S(=O)(=O)N(C)C[C@@H]1OCCCC[C@H](C)Oc2ccc(NC(=O)CCC(F)(F)F)cc2C(=O)N([C@@H](C)CO)C[C@H]1C` had a viability index of 1.03 ± 0.09.

The compound `C[C@H](CO)N1C[C@H](C)[C@H](CN(C)C(=O)NC2CCCCC2)Oc2ccc(N(C)C)cc2CC1=O` had a viability index under setting [1] of 1.13 ± 0.1.

Regarding `COc1ccccc1C#Cc1ccc([C@H]2[C@@H](C#N)N(C(=O)C3CCC3)[C@H]2CO)cc1`, the viability index under setting [1] was determined as 0.846 ± 0.07.

With `C[C@@H]1CC(=O)NCC/C=C\C[C@H](c2ccc3c(c2)OCO3)NC1=O`, the viability index under setting [1] came out at 1.059 ± 0.0056.

As to `Cc1noc(C)c1NC(=O)Nc1ccc2c(c1)C(=O)N(C)[C@H]1CC[C@H](CC(=O)Nc3ccc4c(c3)CCCC4)O[C@@H]1CO2`, the viability index under setting [1] was 1.086 ± 0.0014.

For the compound `O=C(c1ccccn1)N1C[C@H]2[C@@H](c3ccccc31)[C@@H](CO)N2C(=O)Nc1ccccc1Cl`, under setting [1], the viability index was 1.05 ± 0.026.

In turn, `COc1ccc(S(=O)(=O)N(C)C[C@H]2OCCCC[C@H](C)Oc3ccc(NC(=O)Cc4ccccc4)cc3C(=O)N([C@H](C)CO)C[C@H]2C)cc1` registered a viability index under setting [1] of 0.9061 ± 0.001.

Regarding `C[C@H](CO)N1C[C@H](C)[C@@H](CN(C)C)OCc2ccccc2-c2c(n(C)c3ccccc23)C1=O`, the viability index under setting [1] was found to be 1.04 ± 0.08.

Under setting [1], `C[C@@H]1CN([C@@H](C)CO)C(=O)c2cc(C#Cc3ccccc3)cnc2O[C@@H]1CN(C)C(=O)c1ccccc1` registered a viability index of 1.08 ± 0.028.

The compound `COc1ccccc1CNC(=O)C[C@@H]1C[C@@H]2c3cc(NC(=O)C4CCC4)ccc3O[C@@H]2[C@@H](CO)O1` displayed a viability index under setting [1] of 1.01 ± 0.015.

For the compound `C/C=C/c1ccc2n(c1=O)C[C@H]1[C@H](CO)[C@@H](C(=O)Nc3nccs3)N(Cc3cc(F)ccc3F)[C@@H]21.C/C=C\c1ccc2n(c1=O)C[C@H]1[C@H](CO)[C@@H](C(=O)Nc3nccs3)N(Cc3cc(F)ccc3F)[C@@H]21`, the viability index under setting [1] came out at 1.07 ± 0.056.

`COc1ccc2c3c([C@@H](CO)N(C[C@]33CCN(CC4CCOCC4)CC3)C(=O)NC(C)C)n(C)c2c1` yielded a viability index under setting [1] of 0.97 ± 0.013.

For `C[C@H](CO)N1C[C@H](C)[C@@H](CN(C)C(=O)Nc2ccc(-c3ccccc3)cc2)OCc2ccccc2-c2ccccc2C1=O`, the viability index under setting [1] stood at 1.019 ± 0.0076.

Under setting [1], `O=C(C[C@@H]1CC[C@H]2NC[C@@H](O)COC[C@@H]2O1)Nc1ccc(-c2ccccc2)cc1` gave a viability index of 0.826 ± 0.077.

In turn, `CCCN(C)C[C@@H]1Oc2ncc(-c3cccc(OC)c3)cc2C(=O)N([C@H](C)CO)C[C@@H]1C` had a viability index under setting [1] of 0.691 ± 0.3.

In the case of `COCC(=O)N1CC[C@@]2(CC1)CN([C@@H](CO)c1[nH]c3cc(OC)ccc3c21)S(C)(=O)=O`, the viability index under setting [1] came out at 1.09 ± 0.06.

With `COc1ccc(S(=O)(=O)Nc2ccc3c(c2)C(=O)N([C@H](C)CO)C[C@H](C)[C@@H](CN(C)S(=O)(=O)c2ccc(Cl)cc2)OCCCC[C@H](C)O3)cc1`, the viability index under setting [1] came to 0.886 ± 0.03.

`CC(C)C#Cc1ccc([C@H]2[C@@H](CO)N3C(=O)CN(C(=O)Cc4ccccc4)C[C@@H]23)cc1` returned a viability index under setting [1] of 1.07 ± 0.021.

Under setting [1], `CN1C(=O)c2cc(NC(=O)Nc3ccc(Cl)cc3)ccc2OC[C@@H]2O[C@@H](CC(=O)NCCN3CCCCC3)CC[C@H]21` had a viability index of 0.838 ± 0.04.

`N#C[C@@H]1[C@@H](c2ccc(C#CC3(O)CCCC3)cc2)[C@@H](CO)N1C(=O)C1CCCCC1`: the viability index under setting [1] was 1.11 ± 0.019.

Turning to `Cc1noc(C)c1NC(=O)N(C)C[C@H]1Oc2ccc(NC(=O)Cc3cn(C)c4ccccc34)cc2CC(=O)N([C@@H](C)CO)C[C@H]1C`, the viability index under setting [1] is 0.941 ± 0.2.

The compound `O=C(c1ccccc1F)N1CC(=O)N2[C@H](CO)[C@H](c3ccc(-c4cccnc4)cc3)[C@H]2C1` yielded a viability index under setting [2] of 0.742 ± 0.068.

In turn, `COc1cccc(S(=O)(=O)N(C)C[C@H]2OCc3ccccc3-c3c(n(C)c4ccccc34)C(=O)N([C@H](C)CO)C[C@H]2C)c1` returned a viability index under setting [1] of 0.952 ± 0.034.

With `O=C(C1CCOCC1)N1C[C@@H]2[C@H](c3ccccc31)[C@@H](CO)N2C(=O)Cc1ccccn1`, under setting [1], the viability index turned out to be 1.06 ± 0.053.
